Measurements from article PMC11006913.
Substitutions are numbered along the chain they refer to.

Experiments:
Assay in all cases: PBM; 200 nM protein, PBS
Details in all cases: dsDNA, one strand shown
[1] = target: T1, SIX6 (Homo sapiens, UniProt O95475 114-200, L167I)
T1 sequence: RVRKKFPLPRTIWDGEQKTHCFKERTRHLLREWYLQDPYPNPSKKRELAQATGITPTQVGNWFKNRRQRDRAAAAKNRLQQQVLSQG

[2] = target: T2, SIX6 (Homo sapiens, UniProt O95475 114-200, H141N)
T2 sequence: T1 sequence with H28N, I54L

[3] = target: T3, SIX6 (Homo sapiens, UniProt O95475 114-200, T165P)
T3 sequence: T1 sequence with T52P, I54L

[4] = target: T4, SIX6 (Homo sapiens, UniProt O95475 114-200, L167M)
T4 sequence: T1 sequence with I54M

[5] = target: T5, SIX6 (Homo sapiens, UniProt O95475 114-200, L143M)
T5 sequence: T1 sequence with L30M, I54L

[6] = target: T6, SIX6 (Homo sapiens, UniProt O95475 114-200, L143I)
T6 sequence: T1 sequence with L30I, I54L

[7] = target: T7, SIX6 (Homo sapiens, UniProt O95475 114-200, T165G)
T7 sequence: T1 sequence with T52G, I54L

[8] = target: T8, SIX6 (Homo sapiens, UniProt O95475 114-200, T139Q)
T8 sequence: T1 sequence with T26Q, I54L

[9] = target: T9, SIX6 (Homo sapiens, UniProt O95475 114-200, T165A)
T9 sequence: T1 sequence with T52A, I54L

[10] = target: T10, SIX6 (Homo sapiens, UniProt O95475 114-200, L167V)
T10 sequence: T1 sequence with I54V

[11] = target: T11, SIX6 (Homo sapiens, UniProt O95475 114-200)
T11 sequence: T1 sequence with I54L

[12] = target: T12, SIX6 (Homo sapiens, UniProt O95475 114-200, T165I)
T12 sequence: T1 sequence with T52I, I54L

[13] = target: T13, SIX6 (Homo sapiens, UniProt O95475 114-200, L143V)
T13 sequence: T1 sequence with L30V, I54L

Sequence | binding signal [1] | binding signal [2] | binding signal [3] | binding signal [4] | binding signal [5] | binding signal [6] | binding signal [7] | binding signal [8] | binding signal [9] | binding signal [10] | binding signal [11] | binding signal [12] | binding signal [13]
ATTATCCG | 10.4 upbm affinity estimate (log intensity, higher = more binding, comparable within an allelic series) | 10.3 upbm affinity estimate (log intensity, higher = more binding, comparable within an allelic series) | 9.7 upbm affinity estimate (log intensity, higher = more binding, comparable within an allelic series) | 10.2 upbm affinity estimate (log intensity, higher = more binding, comparable within an allelic series) | 10.3 upbm affinity estimate (log intensity, higher = more binding, comparable within an allelic series) | 9.95 upbm affinity estimate (log intensity, higher = more binding, comparable within an allelic series) | 10.2 upbm affinity estimate (log intensity, higher = more binding, comparable within an allelic series) | 10.4 upbm affinity estimate (log intensity, higher = more binding, comparable within an allelic series) | 10.2 upbm affinity estimate (log intensity, higher = more binding, comparable within an allelic series) | 10.2 upbm affinity estimate (log intensity, higher = more binding, comparable within an allelic series) | 10.3 upbm affinity estimate (log intensity, higher = more binding, comparable within an allelic series) | 10.2 upbm affinity estimate (log intensity, higher = more binding, comparable within an allelic series) | 
AGTTGTAT | 10.2 upbm affinity estimate (log intensity, higher = more binding, comparable within an allelic series) | 10.2 upbm affinity estimate (log intensity, higher = more binding, comparable within an allelic series) |  | 10.1 upbm affinity estimate (log intensity, higher = more binding, comparable within an allelic series) |  |  |  |  |  |  | 10.3 upbm affinity estimate (log intensity, higher = more binding, comparable within an allelic series) | 10.2 upbm affinity estimate (log intensity, higher = more binding, comparable within an allelic series) | 
ATATCACC | 11.2 upbm affinity estimate (log intensity, higher = more binding, comparable within an allelic series) | 11.1 upbm affinity estimate (log intensity, higher = more binding, comparable within an allelic series) |  |  |  |  | 11.2 upbm affinity estimate (log intensity, higher = more binding, comparable within an allelic series) |  | 11.1 upbm affinity estimate (log intensity, higher = more binding, comparable within an allelic series) | 10.9 upbm affinity estimate (log intensity, higher = more binding, comparable within an allelic series) |  | 10.9 upbm affinity estimate (log intensity, higher = more binding, comparable within an allelic series) | 
CATATCAA | 11.2 upbm affinity estimate (log intensity, higher = more binding, comparable within an allelic series) | 11.1 upbm affinity estimate (log intensity, higher = more binding, comparable within an allelic series) |  |  |  |  | 11.2 upbm affinity estimate (log intensity, higher = more binding, comparable within an allelic series) |  | 11.2 upbm affinity estimate (log intensity, higher = more binding, comparable within an allelic series) | 10.9 upbm affinity estimate (log intensity, higher = more binding, comparable within an allelic series) |  | 11 upbm affinity estimate (log intensity, higher = more binding, comparable within an allelic series) | 
AGGTGTCA | 10.4 upbm affinity estimate (log intensity, higher = more binding, comparable within an allelic series) |  |  | 9.88 upbm affinity estimate (log intensity, higher = more binding, comparable within an allelic series) |  |  | 11.2 upbm affinity estimate (log intensity, higher = more binding, comparable within an allelic series) | 11.1 upbm affinity estimate (log intensity, higher = more binding, comparable within an allelic series) | 11.2 upbm affinity estimate (log intensity, higher = more binding, comparable within an allelic series) |  |  |  | 
ATATCAAG | 11.1 upbm affinity estimate (log intensity, higher = more binding, comparable within an allelic series) |  |  |  | 11 upbm affinity estimate (log intensity, higher = more binding, comparable within an allelic series) |  | 11.1 upbm affinity estimate (log intensity, higher = more binding, comparable within an allelic series) |  |  | 10.9 upbm affinity estimate (log intensity, higher = more binding, comparable within an allelic series) |  | 10.9 upbm affinity estimate (log intensity, higher = more binding, comparable within an allelic series) | 
GGTGTCAA | 10.4 upbm affinity estimate (log intensity, higher = more binding, comparable within an allelic series) |  | 9.33 upbm affinity estimate (log intensity, higher = more binding, comparable within an allelic series) | 9.85 upbm affinity estimate (log intensity, higher = more binding, comparable within an allelic series) |  |  | 11.1 upbm affinity estimate (log intensity, higher = more binding, comparable within an allelic series) |  | 11.1 upbm affinity estimate (log intensity, higher = more binding, comparable within an allelic series) |  |  |  | 
AGAATATC | 10.5 upbm affinity estimate (log intensity, higher = more binding, comparable within an allelic series) | 10.3 upbm affinity estimate (log intensity, higher = more binding, comparable within an allelic series) | 9.77 upbm affinity estimate (log intensity, higher = more binding, comparable within an allelic series) | 10.4 upbm affinity estimate (log intensity, higher = more binding, comparable within an allelic series) | 10.5 upbm affinity estimate (log intensity, higher = more binding, comparable within an allelic series) | 9.98 upbm affinity estimate (log intensity, higher = more binding, comparable within an allelic series) | 10.5 upbm affinity estimate (log intensity, higher = more binding, comparable within an allelic series) | 10.5 upbm affinity estimate (log intensity, higher = more binding, comparable within an allelic series) | 10.4 upbm affinity estimate (log intensity, higher = more binding, comparable within an allelic series) | 10.3 upbm affinity estimate (log intensity, higher = more binding, comparable within an allelic series) | 10.3 upbm affinity estimate (log intensity, higher = more binding, comparable within an allelic series) | 10.3 upbm affinity estimate (log intensity, higher = more binding, comparable within an allelic series) | 
GACGGATA | 10.2 upbm affinity estimate (log intensity, higher = more binding, comparable within an allelic series) | 10.1 upbm affinity estimate (log intensity, higher = more binding, comparable within an allelic series) | 9.43 upbm affinity estimate (log intensity, higher = more binding, comparable within an allelic series) |  |  | 9.79 upbm affinity estimate (log intensity, higher = more binding, comparable within an allelic series) |  |  |  |  | 10.2 upbm affinity estimate (log intensity, higher = more binding, comparable within an allelic series) |  | 9.77 upbm affinity estimate (log intensity, higher = more binding, comparable within an allelic series)
ACAATACT | 10.3 upbm affinity estimate (log intensity, higher = more binding, comparable within an allelic series) | 10.2 upbm affinity estimate (log intensity, higher = more binding, comparable within an allelic series) |  | 10.2 upbm affinity estimate (log intensity, higher = more binding, comparable within an allelic series) | 10.4 upbm affinity estimate (log intensity, higher = more binding, comparable within an allelic series) | 10.1 upbm affinity estimate (log intensity, higher = more binding, comparable within an allelic series) | 10.3 upbm affinity estimate (log intensity, higher = more binding, comparable within an allelic series) | 10.5 upbm affinity estimate (log intensity, higher = more binding, comparable within an allelic series) | 10.3 upbm affinity estimate (log intensity, higher = more binding, comparable within an allelic series) | 10.2 upbm affinity estimate (log intensity, higher = more binding, comparable within an allelic series) | 10.2 upbm affinity estimate (log intensity, higher = more binding, comparable within an allelic series) | 10.2 upbm affinity estimate (log intensity, higher = more binding, comparable within an allelic series) | 
GATATACA | 11.1 upbm affinity estimate (log intensity, higher = more binding, comparable within an allelic series) |  |  | 10.9 upbm affinity estimate (log intensity, higher = more binding, comparable within an allelic series) |  | 10.4 upbm affinity estimate (log intensity, higher = more binding, comparable within an allelic series) |  |  |  |  |  | 10.9 upbm affinity estimate (log intensity, higher = more binding, comparable within an allelic series) | 
ATATCACG | 11.1 upbm affinity estimate (log intensity, higher = more binding, comparable within an allelic series) | 11.1 upbm affinity estimate (log intensity, higher = more binding, comparable within an allelic series) |  |  |  |  |  |  | 11 upbm affinity estimate (log intensity, higher = more binding, comparable within an allelic series) |  |  | 10.9 upbm affinity estimate (log intensity, higher = more binding, comparable within an allelic series) | 
GATCAGCC | 10.2 upbm affinity estimate (log intensity, higher = more binding, comparable within an allelic series) |  | 9.41 upbm affinity estimate (log intensity, higher = more binding, comparable within an allelic series) | 10 upbm affinity estimate (log intensity, higher = more binding, comparable within an allelic series) |  | 9.82 upbm affinity estimate (log intensity, higher = more binding, comparable within an allelic series) |  |  |  |  | 10.3 upbm affinity estimate (log intensity, higher = more binding, comparable within an allelic series) |  | 9.81 upbm affinity estimate (log intensity, higher = more binding, comparable within an allelic series)
GTATCTTA | 10.7 upbm affinity estimate (log intensity, higher = more binding, comparable within an allelic series) | 10.7 upbm affinity estimate (log intensity, higher = more binding, comparable within an allelic series) | 9.9 upbm affinity estimate (log intensity, higher = more binding, comparable within an allelic series) | 10.3 upbm affinity estimate (log intensity, higher = more binding, comparable within an allelic series) | 10.5 upbm affinity estimate (log intensity, higher = more binding, comparable within an allelic series) | 10.2 upbm affinity estimate (log intensity, higher = more binding, comparable within an allelic series) | 10.8 upbm affinity estimate (log intensity, higher = more binding, comparable within an allelic series) | 11 upbm affinity estimate (log intensity, higher = more binding, comparable within an allelic series) | 10.6 upbm affinity estimate (log intensity, higher = more binding, comparable within an allelic series) | 10.6 upbm affinity estimate (log intensity, higher = more binding, comparable within an allelic series) | 10.5 upbm affinity estimate (log intensity, higher = more binding, comparable within an allelic series) | 10.5 upbm affinity estimate (log intensity, higher = more binding, comparable within an allelic series) | 
ATCCTAAT | 10.2 upbm affinity estimate (log intensity, higher = more binding, comparable within an allelic series) | 10.2 upbm affinity estimate (log intensity, higher = more binding, comparable within an allelic series) |  | 10.1 upbm affinity estimate (log intensity, higher = more binding, comparable within an allelic series) | 10.2 upbm affinity estimate (log intensity, higher = more binding, comparable within an allelic series) |  | 10.2 upbm affinity estimate (log intensity, higher = more binding, comparable within an allelic series) | 10.5 upbm affinity estimate (log intensity, higher = more binding, comparable within an allelic series) | 10.2 upbm affinity estimate (log intensity, higher = more binding, comparable within an allelic series) | 10.1 upbm affinity estimate (log intensity, higher = more binding, comparable within an allelic series) | 10.2 upbm affinity estimate (log intensity, higher = more binding, comparable within an allelic series) | 10.2 upbm affinity estimate (log intensity, higher = more binding, comparable within an allelic series) | 
